Activity calls are given as the source filed them. Unless noted, the rule behind the calls is not given here.

Data on twelve compounds can be found in PubChem BioAssay.

A short description of experiment [1]: HepG2 liver cancer cell viability effects, profiling panel, resazurin fluorescence, 24 h, PK04 Diversity Set (AID 1172). Note: test concentration not given here. As to conditions: higher = more signal. (In general: Resazurin is reduced to fluorescent resorufin, in cell work by metabolically active cells.)
The nature of experiment [2]: basal S. cerevisiae growth modulation, no modifier, primary screen, OD600, strain BY4716, 24 h, basal condition (AID 1173). Particulars: OD600, 24 h, higher = more signal, called active from +8 up or from −8 down.
Experiment [3] in a line: MM1S myeloma cell viability, profiling panel, resazurin fluorescence, basal, 24 h, PK04 Diversity Set (AID 1174). Note: test concentration not given here. As to conditions: higher = more signal, called active from +8 up or from −8 down.
The target in experiment [4] is Dihydroorotate dehydrogenase (quinone), mitochondrial (Plasmodium falciparum (isolate 3D7)) (UniProt Q08210). In words: PfDHODH enzyme inhibitors, primary screen, biochemical, C-terminal His tag, absorbance 600 nm (AID 1175).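 Note: recombinant parasite enzyme with a five histidine tag at its C terminus; test concentration not given here.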 As to conditions: DCIP absorbance 600 nm, higher = more signal, called active from +8 up or from −8 down.
Experiment [5] in a line: P. aeruginosa biofilm formation inhibitors, primary screen, strain PAO1, LB-PBS medium, absorbance 600 nm (AID 1176). Note: test concentration not given here. Particulars: P. aeruginosa PAO1 growth/biofilm, A600, 12 h; higher = more signal.
A short description of experiment [6]: S. cerevisiae RM11-1a growth modifiers, primary screen, strain RM11-1a, OD600, basal, 24 h (AID 1177).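 Note: cultures grown under basal conditions with no added stressor; test concentration not given here.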 As to conditions: OD600, 24 h, higher = more signal, called active from +8 up or from −8 down.
Experiment [7] in a line: E. coli acrAB mutant growth effects, primary screen, E. coli filamentation inducers, strain DRC39, OD650, 24 h (AID 1178).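 Note: growth measured as culture turbidity by optical density at 650 nm; test concentration not given here.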 Particulars: higher = more signal, called active from +8 up or from −8 down.
A short description of experiment [8]: E. coli acrAB mutant growth effects, primary screen, E. coli filamentation inducers, strain DRC39, OD650, 48 h (AID 1179).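 Note: screen aims at cell division blockers that make cells filament.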 Particulars: E. coli DRC39 delta-acrAB growth, higher = more signal, called active from +8 up or from −8 down.
Experiment [9] in a line: RPMI8226 myeloma cell viability, profiling panel, resazurin fluorescence, basal, 24 h, PK04 Diversity Set (AID 1180).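 Note: RPMI8826 multiple myeloma cell line at 5000 cells per well; test concentration not given here.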 As to conditions: higher = more signal.
The target in experiment [10] is E3 ubiquitin-protein ligase XIAP (Homo sapiens) (UniProt P98170). In words: XIAP binders, primary screen, biophysical, small-molecule microarray, fluorescence 635 nm (AID 1181).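 Note: score merges 667 nm emission and signal to noise over triplicate slides.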 As to conditions: small-molecule microarray binding, higher = more signal.
Chain of E3 ubiquitin-protein ligase XIAP (Homo sapiens) (P98170 whole entry, looked up): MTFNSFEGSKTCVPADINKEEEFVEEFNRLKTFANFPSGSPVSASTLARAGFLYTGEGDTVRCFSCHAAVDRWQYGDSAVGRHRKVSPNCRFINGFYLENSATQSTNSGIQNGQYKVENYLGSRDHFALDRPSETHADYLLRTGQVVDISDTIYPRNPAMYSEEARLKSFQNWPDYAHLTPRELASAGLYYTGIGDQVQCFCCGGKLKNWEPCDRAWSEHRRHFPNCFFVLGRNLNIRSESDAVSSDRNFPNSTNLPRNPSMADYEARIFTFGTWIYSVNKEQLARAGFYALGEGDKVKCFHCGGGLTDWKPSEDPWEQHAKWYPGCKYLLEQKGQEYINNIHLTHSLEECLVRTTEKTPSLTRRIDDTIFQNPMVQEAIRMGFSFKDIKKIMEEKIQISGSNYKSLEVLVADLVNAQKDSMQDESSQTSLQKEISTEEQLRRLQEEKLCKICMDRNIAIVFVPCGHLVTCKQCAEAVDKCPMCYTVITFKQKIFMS

Chain of Dihydroorotate dehydrogenase (quinone), mitochondrial (Plasmodium falciparum (isolate 3D7)) (Q08210 whole entry, looked up): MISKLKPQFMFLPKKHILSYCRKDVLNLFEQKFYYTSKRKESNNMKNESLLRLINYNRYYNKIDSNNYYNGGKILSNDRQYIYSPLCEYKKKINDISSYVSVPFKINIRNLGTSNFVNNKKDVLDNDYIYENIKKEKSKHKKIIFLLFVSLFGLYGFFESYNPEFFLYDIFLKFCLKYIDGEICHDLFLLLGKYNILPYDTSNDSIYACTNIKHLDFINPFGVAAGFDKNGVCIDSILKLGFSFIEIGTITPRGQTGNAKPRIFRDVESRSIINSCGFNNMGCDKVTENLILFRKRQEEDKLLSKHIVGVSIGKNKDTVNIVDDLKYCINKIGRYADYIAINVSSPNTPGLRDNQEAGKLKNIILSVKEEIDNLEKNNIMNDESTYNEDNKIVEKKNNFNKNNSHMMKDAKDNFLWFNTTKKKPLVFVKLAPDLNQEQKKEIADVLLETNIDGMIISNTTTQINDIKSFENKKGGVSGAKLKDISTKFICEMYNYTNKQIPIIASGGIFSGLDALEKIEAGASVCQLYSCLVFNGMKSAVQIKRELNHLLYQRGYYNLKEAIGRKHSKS

For `CO[C@H]1O[C@H](CO)[C@@H](OC(=O)c2ccc(Br)cc2)[C@@H]2OC(=O)[C@H](Cc3cccc(Br)c3)C/C=C/C[C@@H](Cc3cccc(Br)c3)C(=O)O[C@@H]12`, the z-score in experiment [1] is -0.673; in experiment [2], -0.611 (inactive); in experiment [3], -0.402 (inactive); in [5], 0.566 (inactive); in experiment [6], 0.393 (inactive); in experiment [7], 0.198 (inactive). Besides, the z-score in experiment [8] is 0.188 (inactive); in experiment [9], -1.47. In addition, the composite z-score in [4] was -0.71 (inactive); in experiment [10], -0.0663.

Consider `CN(C)CCCCNC(=O)[C@H]1C[C@H]2C(=O)N[C@@H](CCCC[N+](C)(C)C)C(=O)N2[C@H]1c1cccc(OCCO)c1`, for which the z-score was 0.49 in experiment [1]; 0.168 (inactive) in experiment [2]; 0.505 (inactive) in experiment [3]; 1.06 (inactive) in experiment [5]; -0.557 (inactive) in [6]; -0.163 (inactive) in experiment [7]. The z-score was -0.853 (inactive) in experiment [8] and -0.0588 in experiment [9]. Also, the composite z-score in experiment [4] is -0.119 (inactive); in experiment [10], -0.243.

`COC(=O)[C@@]1(Cc2ccc(F)cc2)[C@H]2c3cc(C(=O)N(C)C)n(Cc4ccc(C)c(F)c4F)c3C[C@H]2CN1C(=O)c1ccccc1`: the z-score in [1] was 0.245; in [2], 0.534 (inactive); in [3], -0.231 (inactive); in experiment [5], -0.0298 (inactive); in [6], 0.671 (inactive); in experiment [7] it was 0.171 (inactive). The values for the z-score in experiment [8] and in experiment [9] were 0.265 (inactive) and -0.455, respectively. Moreover, the values for the composite z-score in experiment [4] and in [10] were 0.059 (inactive) and -0.102, respectively.

Regarding `CC1C=C(CCCO)C=C(C(=O)OCCS(C)(=O)=O)C(C(=O)OCCS(C)(=O)=O)=CN1Cc1cccc(OC(F)(F)F)c1` (stereo not given), the z-score in experiment [1] was -0.096; in experiment [2], -3.46 (inactive); in [3] it was -0.0212 (inactive); in experiment [5] it was 0.944 (inactive); in [6] it was 0.309 (inactive); in [7], 0.736 (inactive). Moreover, the z-score in [8] is 0.503 (inactive); in experiment [9] it was 0.0364. Also, the results for the composite z-score in experiment [4] and in experiment [10] were -2.15 (inactive) and -0.0659, respectively.

For the compound `C=CCC(OC(C)=O)[C@@H]1[C@@H](N(Cc2cccc3ccccc23)C(=O)Cc2ccc(F)cc2)c2cc(OCCCO)ccc2N1C(=O)Cc1ccc(OC)cc1` (stereo not given in full), the z-score in experiment [1] is 0.303; in [2], -1.61 (inactive); in experiment [3], 0.738 (inactive); in [5], -0.206 (inactive); in experiment [6] it was -1.16 (inactive); in experiment [7] it was 0.248 (inactive). Besides, the z-score in [8] is 0.927 (inactive); in experiment [9], 1.01. Also, the composite z-score in experiment [4] was -0.83 (inactive); in experiment [10], -0.01.

With `CCCCC(CC)C(O)C1C=CC2C(=O)NC(=O)C2N1Nc1ccccn1` (stereo not given), the z-score in [1] was -1.39; in experiment [2], 0.332 (inactive); in [3] it was -1.51 (inactive); in experiment [5] it was 1.2 (inactive); in experiment [6], 0.852 (inactive); in [7], -0.486 (inactive). In addition, the z-score is -0.112 (inactive) in experiment [8] and -0.675 in experiment [9]. The composite z-score in experiment [4] is 0.56 (inactive); in [10], 0.24.

On to `COC(=O)C(CC#Cc1ccc2c(c1)[C@]1(C(=O)N2)[C@H](c2ccc(O)cc2)N2[C@H](c3ccccc3)[C@H](c3ccccc3)OC(=O)[C@H]2[C@@H]1C(=O)O)C(=O)OC`, for which the z-score in [1] is 0.464; in experiment [2], 0.338 (inactive); in experiment [3], -0.134 (inactive); in experiment [5], 0.875 (inactive); in [6], -0.316 (inactive); in experiment [7], -0.0388 (inactive). The z-score is -0.286 (inactive) in [8] and -0.0316 in [9]. Besides, the results for the composite z-score in experiment [4] and in experiment [10] were -1.59 (inactive) and -0.374, respectively.

Regarding `CN(C)CCCNC(=O)[C@@]1(Cc2ccccc2I)c2ccccc2C(=O)N(Cc2ccccc2Cl)[C@H]1c1ccc(CO)cc1`, the z-score in experiment [1] was -6.48; in [2], -7.72 (inactive); in experiment [3], -8.82 (active); in experiment [5], -0.233 (inactive); in experiment [6], -0.0889 (inactive); in experiment [7], -0.268 (inactive). In addition, the z-score is -1.26 (inactive) in [8] and -6.59 in experiment [9]. For the same compound, the composite z-score is -0.205 (inactive) in [4] and 0.166 in [10].

`COCCCNC(=O)[C@]1(Cc2ccccc2)N=C(c2ccc(OCCCO)cc2)O[C@@H]1c1ccccc1N=[N+]=[N-]`: the z-score in experiment [1] is 0.0754; in [2], -1.75 (inactive); in experiment [3] it was -2.61 (inactive); in experiment [5] it was -0.674 (inactive); in experiment [6], -0.355 (inactive); in experiment [7] it was 1.27 (inactive). For the same compound, the z-score in experiment [8] is 0.642 (inactive); in experiment [9] it was -2.73. The results for the composite z-score in experiment [4] and in [10] were 0.828 (inactive) and -0.02, respectively.

As for `COc1ccc([Si](C)(C)[C@H]2[C@H](CCn3cc(CCO)nn3)O[C@@]3(C(=O)N(Cc4cccc(N5C(=O)c6cccc7cccc5c67)c4)c4ccccc43)[C@@H]2C)cc1`, the z-score is -2.74 in [1]; 0.425 (inactive) in experiment [2]; -6.02 (inactive) in experiment [3]; 1.76 (inactive) in [5]; 2.16 (inactive) in [6]; 2.38 (inactive) in [7]. Also, the z-score in [8] is 1.74 (inactive); in experiment [9], -5.82. Also, the composite z-score in experiment [4] was -0.455 (inactive); in [10] it was 0.235.

As for `CC(C)(C)OC(=O)CC[C@@]1(C(=O)N2CCCCC2)N=C(c2ccc(OCCCO)cc2)O[C@@H]1c1ccccc1N=[N+]=[N-]`, the z-score was -0.254 in experiment [1]; 0.601 (inactive) in [2]; -1.73 (inactive) in experiment [3]; -0.279 (inactive) in [5]; 0.879 (inactive) in experiment [6]; 0.264 (inactive) in [7]. Besides, the z-score is 1.36 (inactive) in experiment [8] and -0.408 in experiment [9]. Besides, the composite z-score in experiment [4] was 0.27 (inactive); in experiment [10] it was -0.0474.

As to `CC(C)C[C@H]1NC(=O)[C@H](C)NC(=O)[C@@]23C(=O)N[C@@H](Cc4ccccc4)C2[C@H](C)[C@@]2(C)O[C@H]2C3/C=C/C/C=C\CNC1=O` (stereo not given in full), the z-score in [1] is -0.594; in [2] it was -0.49 (inactive); in experiment [3], 0.0114 (inactive); in [5] it was 0.413 (inactive); in experiment [6], -0.837 (inactive); in [7] it was -0.599 (inactive). The figures for the z-score in [8] and in experiment [9] were -0.555 (inactive) and 0.154, respectively. Also, the composite z-score in experiment [4] was -0.401 (inactive); in [10] it was 0.0822.
